Relative cell viability data for 32 molecules are collected here from the supplement of paper PMC4100887.

Structures are written as SMILES. ± gives the standard deviation of the averaged measurements.

The first assay has as its system IMR-90. Briefly: relative cell viability (ATPlite) vs untreated control (fraction); higher = less toxic. The settings on record: 1 µM; 72 h. On the technique in general: Cellular ATP, detected with luciferase, serves as a proxy for viable cell number.
In turn, `OCC(O)CCO/N=C1\C(c2c(O)[nH]c3ccccc23)=Nc2ccccc21` (centres undefined) [Indirubin Derivative E804] showed a relative cell viability of 0.974 ± 0.098.

The molecule `O=C(Nc1ccncc1)Nc1c(Cl)cc(Cl)cc1Cl` [Rho Kinase Inhibitor II] displayed a relative cell viability of 1.08 ± 0.11.

As to `CC(C)(C)c1nc2c3cc[nH]c(=O)c3c3cc(F)ccc3c2[nH]1` [JAK Inhibitor I], the relative cell viability was 1.01 ± 0.045.

`Cc1ncc2ccccc2c1C#N` [4-Cyano-3-methylisoquinoline] registered a relative cell viability of 0.955 ± 0.066.

The molecule `Cc1ccc(NC2=CC(=O)c3sc(C)nc3C2=O)cc1` [Cdk4 Inhibitor III] returned a relative cell viability of 0.997 ± 0.032.

Molecule `CCOC(=O)c1c(C)[nH]c(/C=C2\C(=O)Nc3ccccc32)c1C` [VEGF Receptor 2 Kinase Inhibitor I] came in with a relative cell viability of 0.961 ± 0.063.

For `C[S+]([O-])c1ccc(-c2nc(-c3ccc(F)cc3)c(-c3ccncc3)[nH]2)cc1` (centres undefined), the relative cell viability worked out at 0.994 ± 0.062.

For `CC(C)n1cnc2c(NCc3ccccc3O)nc(NCCCO)nc21` [Cdk Inhibitor, p35], the relative cell viability stood at 1.04 ± 0.054.

Molecule `CCN(CC)CCNC(=O)c1c(C)[nH]c(/C=C2\C(=O)Nc3ccc(Cl)cc32)c1C` had a relative cell viability of 0.92 ± 0.082.

Molecule `Cn1cc(C2=C(c3cn(CCCSC(=N)N)c4ccccc34)C(=O)NC2=O)c2ccccc21` came in with a relative cell viability of 0.967 ± 0.2.

`Cc1nc2cc3nc(-c4cccs4)cnc3cc2n1C` gave a relative cell viability of 0.894 ± 0.058.

As for `CCCCc1c(-c2ccc(O)cc2)[nH]c2nccnc12` [Aloisine A, RP107], the relative cell viability was found to be 0.913 ± 0.06.

In turn, `O=C(c1ccccc1)c1ccc(N2CCOCC2)cc1O` [DNA-PK Inhibitor V] returned a relative cell viability of 1.01 ± 0.094.

As for `Cc1ccc(S(=O)(=O)/C=C/C#N)cc1`, the relative cell viability stood at 1.01 ± 0.032.

`COc1ccc2nc3n[nH]c(C)c3c(NCCOCCO)c2c1` gave a relative cell viability of 1 ± 0.077.

For `COc1ccc(CNC(=O)Nc2ncc([N+](=O)[O-])s2)cc1` [GSK-3b Inhibitor VIII], the relative cell viability came to 0.978 ± 0.09.

In turn, `CO[C@H]1C[C@@H]2CC[C@@H](C)[C@@](O)(O2)C(=O)C(=O)N2CCCC[C@H]2C(=O)O[C@H]([C@H](C)C[C@@H]2CC[C@@H](O)[C@H](OC)C2)CC(=O)[C@H](C)/C=C(\C)[C@@H](O)[C@@H](OC)C(=O)[C@H](C)C[C@H](C)/C=C/C=C/C=C/1C` [Rapamycin] yielded a relative cell viability of 0.598 ± 0.075.

For `COc1cc2ncc(-c3ccccc3)nc2cc1OC`, the relative cell viability came to 1.1 ± 0.066.

Molecule `CC[C@H](CO)Nc1nc(NCc2ccccc2O)c2ncn(C(C)C)c2n1` [Olomoucine II] showed a relative cell viability of 1.07 ± 0.073.

Consider `Cc1ccc([N+](=O)[O-])cc1S(=O)(=O)N(C)/N=C/c1cnc2ccc(Br)cn12` [PI 3-Kα Inhibitor VIII], for which the relative cell viability worked out at 0.166 ± 0.031.

The molecule `NC(=O)c1ccc2nc(-c3ccc(Oc4ccc(Cl)cc4)cc3)[nH]c2c1` [Chk2 Inhibitor II] showed a relative cell viability of 1.05 ± 0.097.

`O=C(Nc1cc(C(F)(F)F)cc(C(F)(F)F)c1)c1cc(Cl)ccc1O` [IKK-2 Inhibitor V] returned a relative cell viability of 0.878 ± 0.28.

Regarding `Cc1cc(C=C2C(=O)C=CC2=O)cc(C)c1O`, the relative cell viability stood at 0.928 ± 0.045.

In turn, `CCCOc1ccc(/C=C2/SC(=O)NC2=O)cc1` [PIM1/2 Kinase Inhibitor VI] showed a relative cell viability of 0.916 ± 0.1.

Regarding `O=C1Cc2c([nH]c3ccc([N+](=O)[O-])cc23)-c2ccccc2N1` [Alsterpaullone], the relative cell viability is 0.946 ± 0.067.

On to `O=C(O)c1ccc2c3c1cccc3c(=O)n1c3ccccc3nc21`, for which the relative cell viability stood at 0.961 ± 0.12.

Regarding `Cc1cc2ncc(-c3ccccc3)nc2cc1C`, the relative cell viability was 0.969 ± 0.069.

The molecule `O=C(Nc1ccc(-c2cn[nH]c2)cc1)C1COc2ccccc2O1` (centres undefined) [Rho Kinase Inhibitor V] displayed a relative cell viability of 1.09 ± 0.066.

Regarding `Cn1c2ccccc2c2c3c(c4c5ccccc5n(CCC#N)c4c21)CNC3=O`, the relative cell viability is 1.03 ± 0.093.

Molecule `Nc1[nH]nc2nnc(-c3c(-c4ccccc4)nn4ccccc34)cc12` displayed a relative cell viability of 1.03 ± 0.046.

The molecule `NC(=O)Nc1cc(-c2ccccc2)sc1C(N)=O` [IKK-2 Inhibitor XI] displayed a relative cell viability of 0.982 ± 0.094.

As for `COc1cc2ncnc(Nc3ccc(NC(=O)c4ccccc4)cc3)c2cc1OC` [Aurora Kinase Inhibitor II], the relative cell viability stood at 0.92 ± 0.071.

Another assay concerns K562. The assay is described as above. The settings on record: 1 µM; 72 h.
For `OCC(O)CCO/N=C1\C(c2c(O)[nH]c3ccccc23)=Nc2ccccc21` (centres undefined) [Indirubin Derivative E804], the relative cell viability was 0.753 ± 0.058.

On to `O=C(Nc1ccncc1)Nc1c(Cl)cc(Cl)cc1Cl` [Rho Kinase Inhibitor II], for which the relative cell viability stood at 0.856 ± 0.056.

`CC(C)(C)c1nc2c3cc[nH]c(=O)c3c3cc(F)ccc3c2[nH]1` [JAK Inhibitor I]: the relative cell viability came out at 0.796 ± 0.072.

Molecule `Cc1ncc2ccccc2c1C#N` [4-Cyano-3-methylisoquinoline] gave a relative cell viability of 0.917 ± 0.06.

`Cc1ccc(NC2=CC(=O)c3sc(C)nc3C2=O)cc1` [Cdk4 Inhibitor III] came in with a relative cell viability of 0.782 ± 0.1.

`CCOC(=O)c1c(C)[nH]c(/C=C2\C(=O)Nc3ccccc32)c1C` [VEGF Receptor 2 Kinase Inhibitor I] registered a relative cell viability of 0.996 ± 0.047.

Molecule `C[S+]([O-])c1ccc(-c2nc(-c3ccc(F)cc3)c(-c3ccncc3)[nH]2)cc1` (centres undefined) showed a relative cell viability of 0.921 ± 0.054.

The molecule `CC(C)n1cnc2c(NCc3ccccc3O)nc(NCCCO)nc21` [Cdk Inhibitor, p35] returned a relative cell viability of 0.855 ± 0.056.

Regarding `CCN(CC)CCNC(=O)c1c(C)[nH]c(/C=C2\C(=O)Nc3ccc(Cl)cc32)c1C`, the relative cell viability came out at 0.909 ± 0.062.

`Cn1cc(C2=C(c3cn(CCCSC(=N)N)c4ccccc34)C(=O)NC2=O)c2ccccc21` yielded a relative cell viability of 0.834 ± 0.1.

`Cc1nc2cc3nc(-c4cccs4)cnc3cc2n1C` showed a relative cell viability of 0.343 ± 0.04.

Consider `CCCCc1c(-c2ccc(O)cc2)[nH]c2nccnc12` [Aloisine A, RP107], for which the relative cell viability is 0.884 ± 0.048.

`O=C(c1ccccc1)c1ccc(N2CCOCC2)cc1O` [DNA-PK Inhibitor V] returned a relative cell viability of 0.878 ± 0.066.

Consider `Cc1ccc(S(=O)(=O)/C=C/C#N)cc1`, for which the relative cell viability came to 0.721 ± 0.15.

For `COc1ccc2nc3n[nH]c(C)c3c(NCCOCCO)c2c1`, the relative cell viability amounted to 1.02 ± 0.064.

`COc1ccc(CNC(=O)Nc2ncc([N+](=O)[O-])s2)cc1` [GSK-3b Inhibitor VIII] registered a relative cell viability of 0.82 ± 0.048.

In turn, `CO[C@H]1C[C@@H]2CC[C@@H](C)[C@@](O)(O2)C(=O)C(=O)N2CCCC[C@H]2C(=O)O[C@H]([C@H](C)C[C@@H]2CC[C@@H](O)[C@H](OC)C2)CC(=O)[C@H](C)/C=C(\C)[C@@H](O)[C@@H](OC)C(=O)[C@H](C)C[C@H](C)/C=C/C=C/C=C/1C` [Rapamycin] gave a relative cell viability of 0.585 ± 0.032.

With `COc1cc2ncc(-c3ccccc3)nc2cc1OC`, the relative cell viability is 0.888 ± 0.083.

Molecule `CC[C@H](CO)Nc1nc(NCc2ccccc2O)c2ncn(C(C)C)c2n1` [Olomoucine II] came in with a relative cell viability of 0.758 ± 0.02.

With `Cc1ccc([N+](=O)[O-])cc1S(=O)(=O)N(C)/N=C/c1cnc2ccc(Br)cn12` [PI 3-Kα Inhibitor VIII], the relative cell viability was found to be 0.763 ± 0.071.

`NC(=O)c1ccc2nc(-c3ccc(Oc4ccc(Cl)cc4)cc3)[nH]c2c1` [Chk2 Inhibitor II] showed a relative cell viability of 0.778 ± 0.061.

In the case of `O=C(Nc1cc(C(F)(F)F)cc(C(F)(F)F)c1)c1cc(Cl)ccc1O` [IKK-2 Inhibitor V], the relative cell viability worked out at 0.505 ± 0.03.

Consider `Cc1cc(C=C2C(=O)C=CC2=O)cc(C)c1O`, for which the relative cell viability worked out at 0.736 ± 0.16.

On to `CCCOc1ccc(/C=C2/SC(=O)NC2=O)cc1` [PIM1/2 Kinase Inhibitor VI], for which the relative cell viability came to 0.972 ± 0.031.

In turn, `O=C1Cc2c([nH]c3ccc([N+](=O)[O-])cc23)-c2ccccc2N1` [Alsterpaullone] showed a relative cell viability of 0.906 ± 0.074.

`O=C(O)c1ccc2c3c1cccc3c(=O)n1c3ccccc3nc21` registered a relative cell viability of 0.947 ± 0.051.

On to `Cc1cc2ncc(-c3ccccc3)nc2cc1C`, for which the relative cell viability was 0.836 ± 0.094.

Consider `O=C(Nc1ccc(-c2cn[nH]c2)cc1)C1COc2ccccc2O1` (centres undefined) [Rho Kinase Inhibitor V], for which the relative cell viability is 0.824 ± 0.075.

Molecule `Cn1c2ccccc2c2c3c(c4c5ccccc5n(CCC#N)c4c21)CNC3=O` registered a relative cell viability of 0.854 ± 0.1.

Consider `Nc1[nH]nc2nnc(-c3c(-c4ccccc4)nn4ccccc34)cc12`, for which the relative cell viability amounted to 0.915 ± 0.036.

For `NC(=O)Nc1cc(-c2ccccc2)sc1C(N)=O` [IKK-2 Inhibitor XI], the relative cell viability came to 0.983 ± 0.09.

`COc1cc2ncnc(Nc3ccc(NC(=O)c4ccccc4)cc3)c2cc1OC` [Aurora Kinase Inhibitor II] came in with a relative cell viability of 0.909 ± 0.055.
